Source: PubChem BioAssay (National Center for Advancing Translational Sciences (NCATS))
Only some compounds are listed: those with a hit (about 21% of all), similar ones and a draw of the others.
Pf growth 96h = P. falciparum growth inhibition at 96 hours; P. falciparum luciferase reporter growth, 96 h; Potency, µM (doses to about 28.7 µM), for the others: at the top dose activity change, negative = inhibition, usual class: inhibitors; actives 6.9% (n = 320,000); AID 504834; further: potency means the concentration at half of the fitted maximal effect; on the % scale 0 is the no-effect control and ±100 the full control effect
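Luminescence readout: decreased luciferase signal marks inhibited growth of reporter-expressing P. falciparum in infected red cells (2% hematocrit, 0.05% parasitemia final), exposed to compound two generations (96 h, 37 C, 5% CO2).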
Shiga toxin inh = inhibitors of Shiga toxin in Vero cells | AID 2315 | actives 9.2% (n = 290,000) | Vero cells, Shiga toxin protein synthesis inhibition reporter | inhibition, % at 38.7 µM; in the data active means inhibition mostly above about 28%, no sharp cut-off; inactive means mostly below about 43%; further: 0% is about no effect
Pf growth 48h = inhibits P. falciparum growth in the first generation, 48 h | P. falciparum luciferase growth in erythrocytes, 48 h | Potency, µM (doses to about 28.7 µM), for inactives: at the top dose activity change, negative = inhibition, most hits filed as inhibitors | actives 5.9% (n = 310,000); further: potency means the concentration at half of the fitted maximal effect; on the % scale 0 is the no-effect control and ±100 the full control effect
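Cell-based growth assay: transgenic P. falciparum expressing firefly luciferase, cultured in red cells within RPMI 1640 containing 0.5% w/v Albumax, 24 mM bicarbonate and gentamycin. A drop in luciferase activity indicates inhibition.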
Cycloheximide cs = counter-screen hit for Shiga toxin inhibitors, cycloheximide; actives 12% (n = 300,000); AID 2314; max response, %; cell reporter, cycloheximide protein synthesis inhibition counterscreen; in the data active means max response mostly above about 13%, no sharp cut-off; inactive means mostly below about 14%; further: read at 38.3 µM for the half of the compounds with a filed dose; 0% is about no effect
Starred values were filed as active, the others as inactive; ? = inconclusive; · = no result given; + = active, no number; [ ] = dose if it differs, or a comment. Unless noted, the call rests on the fitted dose curve; in most records, active means well fitted inhibition curve with a large enough effect; inconclusive means small, poorly fitted or top-dose-only effect, or another doubt; inactive means no such curve, though single readings can be large or run the other way.

SMILES	Pf growth 96h	Shiga toxin inh	Pf growth 48h	Cycloheximide cs
O=C(Cc1ccc(Cl)c(Cl)c1)N1CCOCC1	?	35*	?	8
CC1(c2ccccc2)CC(c2ccccc2)=Nc2nonc2N1 (stereo not drawn)	?	-13	1.5µM*	-1
C=CCNC(=S)NNC(=O)c1ccc(OCCC)cc1	?	16	6%	0
Nc1nc(Cl)cc(-c2ccccc2)n1	-1%	-3	0%	1
NC1=NC(=O)/C(=C\c2cccnc2)S1	9.3µM*	-10	8%	-1
COc1ccc2nc(C)cc(SCC(=O)N/N=C/c3ccco3)c2c1	94%	19	2%	1
C=CCc1c(O)c(CC)cc2c(C)cc(=O)oc12	-2%	-9	-25%	-2
O=C(CSc1ncccc1-c1nc2ccccc2[nH]1)N1CCN(c2ccccc2F)CC1	0%	54	0%	56*
Clc1ccc(-c2c[n+](Cc3ccc(Cl)c(Cl)c3)c3n2CCC3)cc1	?	-8	?	-2
COc1ccc(C(=O)NC(=S)Nc2ccccc2N2CCOCC2)cc1Br	222%	2	?	8
CCOC(=O)c1csc(NC(=O)CC2CCCC2)n1	-6%	32*	18%	25*
O=C(NCc1ccccc1Cl)C1CCC(=O)N(CCCN2CCCC2=O)C1 (stereo not drawn)	-22%	-12	5%	-2
N#Cc1c(NC(=O)CSc2nnc(-c3ccccc3)o2)sc2c1CCCC2	0%	52*	?	16*
COc1ccc(NC(=O)CSc2n[nH]c(CNc3cccc(C)c3)n2)cc1	?	14	28%	10
NNc1nnc2c3cc(F)ccc3n(Cc3ccccc3)c2n1	3.3µM*	-12	1.5µM*	-1
Cc1nc2ccc(C(=O)N3c4ccccc4CC3C)cc2s1 (stereo not drawn)	9%	1	?	1
COc1ccc(CCNC(=O)CN2c3cccc4cccc(c34)S2(=O)=O)cc1OC	26%	-2	-14%	3
O=S(=O)(c1cccs1)N1CCC2(CC1)OCCO2	13µM*	-5	?	-4
CCOc1ccccc1-c1nc(-c2cc3ccccc3nc2OC)no1	?	-1	0%	1
Cc1ccc(C2(C)NC(=O)N(CC(=O)NC(=O)NC(C)(C)C)C2=O)cc1 (stereo not drawn)	-15%	4	2%	-1
CCN1C(=O)c2ccccc2Sc2ccc(C(=O)NCCCN(CC(C)C)CC(C)C)cc21	27%	-3	10µM*	23
O=C(COC(=O)c1ccccc1)Nc1ccccc1Br	5%	65*	0%	40*
COc1ccc(C(=O)/C=C/c2cccc(OCc3ccccc3)c2)cc1CSCC(=O)O	4.7µM*	-2	9.3µM*	-8
Cc1cccc(NC(=O)CN(C)C(=O)C2CCCC2)c1C	7%	·	4%	·
CCOc1ccc(N2CC(C(=O)Nc3ccccc3F)CC2=O)cc1 (stereo not drawn)	46%	-13	·	-4
SMILES	Pf growth 96h	Shiga toxin inh	Pf growth 48h	Cycloheximide cs
Cc1ccc(NC(=O)N2CCc3ccccc3C2)cc1C	?	152*	97%	78*
CN(C(=O)Nc1ccc(Cl)cc1Cl)[C@H]1c2cc(Br)ccc2OC[C@H]1CO	?	5	8.3µM*	6
Cc1cc(=O)n2c3ccccc3n(C)c2n1	4%	-4	19%	-2
Cc1ccc(-c2cc(C(F)F)nc(NCC3CCCO3)n2)cc1 (stereo not drawn)	21%	48*	-4%	16*
O=C1C(Cc2ccccc2)NC(=S)N1c1ccccc1 (stereo not drawn)	0%	-7	?	-1
Cc1cc(C)nc(N/N=C/c2ccccc2OCc2ccccc2)n1	-13%	33	0%	12*
Cc1ccc(C)c(CN2CCC(CNC(=O)Nc3ccc(Br)cc3F)CC2)c1	-13%	-10	13µM*	5
CCO[C@H]1OC(C(=O)NCc2ccccc2)=C[C@@H](C2CC2)[C@@H]1CCCO	-19%	13	?	1
CCN1C(=O)c2ccccc2Sc2ccc(C(=O)NCCN3CCOCC3)cc21	?	-11	-10%	-4
O=S(=O)(c1ccc(-c2csc(-c3cccnc3)n2)cc1)N1CCOCC1	3%	-2	?	11
O=C(c1ccccc1F)N1CCCC(C(=O)N2CCc3ccccc3C2)C1 (stereo not drawn)	-17%	-15	1%	-2
Cc1ccc(OCCSc2nc3ccccc3n2CC(=O)O)c(C(C)C)c1	-21%	-3	·	-4
CN(CC(=O)Nc1nc2ccccc2s1)S(=O)(=O)c1ccccc1	?	61*	37%	29*
CCCSc1nc2c(cnn2-c2ccccc2)c(=O)n1N	471%	50*	-7%	43*
CC1SCC(=O)N(CC(=O)Nc2ccc3c(c2)OCCO3)C1=O (stereo not drawn)	2%	33	-33%[5.75 µM]	33*
